Hits are enriched below; roughly 2.8% of the tested compounds scored in any of these assays.
POLB inh: DNA polymerase beta (human) inhibition. Pol beta primer extension/strand displacement, fluorescence kinetic. Potency, µM (series often up to 114 µM), most hits filed as inhibitors. AID 485314. 340,000 tested, 1.3% active. P06746
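Reaction started by 50 nM substrate onto compound-treated Pol beta (10 nM, 15 min preincubation, room temperature); plates read at 0 min and 10 min. Normalized concentration-effect data fitted by four-parameter Hill equation.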
PI5P4K alpha inh: blocks human PI5P4K alpha kinase activity | P48426 | AID 652105 | PI5P4Kalpha enzyme, ADP-Glo luminescence, 60 min; active compounds read low | max response, % | 330,000 tested, 1.2% active; active means max response of -50% or lower; inconclusive means between -30% and -50%; inactive means -30% or higher; further: value at the top dose of about 77 µM
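Human PI5P4Kalpha with substrate in 0.038 M HEPES pH 7.4, 0.28 mM EGTA, 0.1% CHAPS, 5% DMSO; reaction started with 5 microM ATP (final), 60 min at room temperature. ADP formed read by ADP-Glo luminescence.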
Pol iota inh: DNA polymerase iota (human) inhibition; AID 588590; Potency, µM (doses to about 115 µM), most hits filed as inhibitors; 390,000 tested, 1% active; Q9UNA4; Pol iota fluorescent replication assay, 10 min
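Fluorescent replication assay read twice, at 0 min and 10 min after adding 50 nM (final) substrate. Enzyme (10 nM) and compounds were first incubated 15 min at room temperature; enzyme-free buffer wells were negative controls.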
FEN1 inhibitor: blocks human flap endonuclease 1 | Potency, µM (titrated, usually from 114 µM), actives largely listed as inhibitors | 390,000 tested, 0.35% active | P39748 | Recombinant FEN1 flap cleavage, fluorescence, 15 min; further: nearly all actives have a fitted effect of over 65% in size
Target sequence (P39748 whole entry, looked up): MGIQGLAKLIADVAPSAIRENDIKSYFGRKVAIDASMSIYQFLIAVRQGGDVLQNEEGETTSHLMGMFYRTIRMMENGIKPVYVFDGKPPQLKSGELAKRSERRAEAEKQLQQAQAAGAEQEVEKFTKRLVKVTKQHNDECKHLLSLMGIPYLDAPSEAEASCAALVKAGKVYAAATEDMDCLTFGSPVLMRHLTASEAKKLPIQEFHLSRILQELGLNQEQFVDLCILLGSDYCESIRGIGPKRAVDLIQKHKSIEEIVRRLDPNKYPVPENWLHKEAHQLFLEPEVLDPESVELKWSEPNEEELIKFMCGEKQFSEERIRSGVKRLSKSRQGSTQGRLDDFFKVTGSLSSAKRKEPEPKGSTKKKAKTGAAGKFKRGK
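FEN1 at 10 nM, compound pretreatment for 15 min (room temperature), 50 nM final substrate to initiate; endpoint reads at 0 and 15 min; DMSO-only plates used as vehicle background.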
POLH inh: blocks human DNA polymerase eta activity. Potency, µM (titrated, usually from 114 µM), hits mostly inhibitors. recombinant Pol eta, fluorescent DNA replication assay. 390,000 tested, 1.2% active. Q9Y253. AID 588591
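Fluorescent replication assay: 50 nM final substrate added after a 15 min room-temperature compound preincubation with 10 nM enzyme. Signal taken at 0 min and again at 10 min.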
POLK inh: inhibitors of human DNA polymerase kappa; purified Pol kappa, fluorescent DNA synthesis assay, 10 min; Potency, µM (doses to about 107 µM), hits mostly inhibitors; 400,000 tested, 0.53% active; AID 588579
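50 nM final substrate added after 15 min RT preincubation of 10 nM Pol kappa with compound; fluorescence read at 0 and 10 min.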
Of the large screens only hits and unclear results are named; the others gave an inactive call. Unless noted, the call rests on the fitted dose curve; in most records, active means well fitted curve in the direction sought with a large enough effect; inconclusive means small, poorly fitted or top-dose-only effect, or another doubt; inactive means no such curve, though single readings can be large; an effect the other way counts as inactive or inconclusive.

N#CC(C#N)=Cc1ccc(-c2ccc(S(=O)(=O)N=C(N)N)cc2)o1	PI5P4K alpha inh inconclusive, Pol iota inh inconclusive, POLH inh 20µM
Cc1cc2ccccc2cc1C(=O)c1ccccc1	none (no result: POLB inh)
CCCCC(C)/C=C(C)/C=C(\C)C(=O)NC1=CC(O)(/C=C/C=C/C=C/C(=O)NC2=C(O)CCC2=O)C2OC2C1=O (centres undefined)	POLK inh 27µM (no result: POLB inh, PI5P4K alpha inh, Pol iota inh, FEN1 inhibitor, POLH inh)
Cc1sc2cc3c(c(C(=O)c4ccccc4)[n+]2c1C)-c1cccc2cccc-3c12	POLB inh inconclusive, FEN1 inhibitor 40µM, POLH inh inconclusive
CCC(=O)Nc1nc(C)c(-c2csc(Nc3cccc(C(=O)O)c3)n2)s1	POLH inh inconclusive
O=C(O)c1ccc(Nc2cc(Cl)c3nonc3c2[N+](=O)[O-])cc1	Pol iota inh 8.9µM, FEN1 inhibitor inconclusive
O=C(C=Cc1ccccc1)c1cc(Br)ccc1O	none (no result: POLB inh)
Cc1cccc(NC(=O)C2CCN(S(=O)(=O)c3ccc(F)cc3)CC2)c1C	none (no result: PI5P4K alpha inh)
COc1cccc(C(=O)NCC2CCN(c3ccc(S(=O)(=O)N4CCOCC4)cc3)CC2)c1	POLB inh 40µM
Cc1cc2c(c(=O)o1)C1(C(=O)N(CC(=O)O)c3ccccc31)C(C#N)=C(N)O2 (centres undefined)	POLB inh inconclusive, Pol iota inh inconclusive, POLH inh 20µM, POLK inh inconclusive
COc1cc(/C=C/C(=O)c2c(O)ccc3c(C)cc(=O)oc23)ccc1O	Pol iota inh 12.6µM, POLH inh inconclusive
O=C(O)c1ccc2c(c1)C(=O)N(CCCCCCCN1C(=O)c3ccc(C(=O)O)cc3C1=O)C2=O	PI5P4K alpha inh -78
Cc1ccc(-n2[nH]c(C)c(C=Nc3cc(C)ccn3)c2=O)cc1	none
COc1ccccc1NS(=O)(=O)c1cccc(C(=O)N/N=C(\C)c2ccc3c(c2)OCCO3)c1	none
O=C(c1ccc(S(=O)(=O)N2CCOCC2)cc1)N(c1cccc(Cl)c1)C1C=CS(=O)(=O)C1 (centres undefined)	none
COc1ccc(/C=N/c2nc3ccccc3n2C)cc1OC	POLB inh 79µM (no result: PI5P4K alpha inh)
COC1=C(Nc2ccc(C)cc2)C(=O)c2ccccc2C1=O	POLB inh inconclusive, Pol iota inh inconclusive
Cc1coc2c(C)c3oc(=O)c(CCC(=O)N(C)CC(=O)O)c(C)c3cc12	POLB inh 79µM, POLH inh 20µM
COc1ccc(-n2nc(C(=O)N3CCC(N4CCCCC4)CC3)c3c4ccccc4n(C)c3c2=O)cc1	FEN1 inhibitor 89µM
Nc1ccc(-c2nc3ccc(N)cc3[nH]2)cc1	FEN1 inhibitor inconclusive, POLK inh 79µM
Nc1cc(-c2nn[nH]n2)ccc1F	PI5P4K alpha inh inconclusive, Pol iota inh inconclusive, POLH inh 11.2µM, POLK inh inconclusive
COc1ccc(-c2ccc3c(c2)S(=O)(=O)c2cccc(C(=O)NC[C@@H]4CCCO4)c2C3=O)cc1OC	Pol iota inh inconclusive, POLH inh 28.2µM (no result: POLB inh)
O=C(NCc1ccco1)c1ccc(COc2ccccc2[N+](=O)[O-])o1	none
CCC(=O)Oc1ccc(C/C(=N\O)c2ccc(O)cc2O)o1	POLB inh inconclusive, Pol iota inh 20µM, POLH inh 79µM, POLK inh 28µM (no result: PI5P4K alpha inh)
O=C(/C=C/c1ccc([N+](=O)[O-])cc1)NC1CC2CCC1C2 (centres undefined)	PI5P4K alpha inh -52
COc1cccc(Nc2ncc3nc(-c4cc(F)cc(F)c4)c(=O)n(C4CC4)c3n2)c1	none (no result: POLB inh, PI5P4K alpha inh, Pol iota inh, FEN1 inhibitor, POLH inh)
O=C(O)c1cccc(N2C(=O)c3ccc4c5c(ccc(c35)C2=O)C(=O)N(c2cccc(C(=O)O)c2)C4=O)c1	POLB inh inconclusive, Pol iota inh inconclusive, FEN1 inhibitor inconclusive, POLH inh inconclusive
CCc1ccc(S(=O)(=O)/N=C2\C=C(NS(=O)(=O)c3ccccc3)C(=O)c3ccccc32)cc1	POLB inh inconclusive, PI5P4K alpha inh inconclusive, Pol iota inh inconclusive, POLH inh 89.1µM
COc1ccc(/C=N/NC(=O)c2ccc3nc[nH]c3c2)cc1OC	POLB inh 16µM, Pol iota inh 13µM, POLK inh inconclusive
COc1ccc(COC(=O)N/N=C(\C)CC(=O)Nc2ccc(Cl)cn2)cc1	none
Cc1cccc(C(=O)Nc2nnc(S(=O)(=O)N3CCCc4ccccc43)s2)c1	POLH inh inconclusive (no result: PI5P4K alpha inh)
O=C(Nc1ccccc1O)c1ccc2c(c1)C(=O)N(N1C(=O)c3ccccc3C1=O)C2=O	POLB inh 28µM
COCCCNC(=O)c1ccc(Cn2c(=O)c3ccccc3n(CC(=O)Nc3ccc(C)cc3C)c2=O)cc1	Pol iota inh inconclusive (no result: PI5P4K alpha inh)
COc1cc(/C=C/C(=O)O)cc(S(=O)(=O)Nc2ccccc2Cl)c1OC	none
CC1=NN(c2ccccc2)C(=O)/C1=C\c1ccc(Br)s1	Pol iota inh inconclusive, FEN1 inhibitor inconclusive, POLH inh 89.1µM
CCOC(=O)c1cc(CC)sc1NC(=O)COC	none (no result: PI5P4K alpha inh)
O=C(CCc1nc2sc3c(c2c(=O)[nH]1)CCCC3)NCCc1ccc(F)cc1	POLB inh 22.4µM, PI5P4K alpha inh inconclusive, Pol iota inh inconclusive, POLH inh inconclusive
CC1=Nc2ccccc2/C1=C/c1c(N)n2c(S(=O)(=O)CC(C)C)nsc2nc1=O	POLB inh inconclusive, PI5P4K alpha inh -65, POLH inh 40µM
CCOc1cccc(CC(=O)N2CCc3c([nH]c4ccc(OC)cc34)C2c2ccc(F)cc2)c1OCC (centres undefined)	none (no result: PI5P4K alpha inh)
COc1cccc(/C=C2/C(=O)NN(c3ccccc3)C2=O)c1	none
CCOC(=O)C1=C(C)N(CCCC(=O)O)C(=O)NC1C(CC)CC (centres undefined)	PI5P4K alpha inh -58 (no result: POLB inh)
CCc1nnc(N/N=C/c2ccc(N3CCC(C)CC3)c([N+](=O)[O-])c2)n1N	Pol iota inh 8.9µM
Cc1ccnc(N/C=C(\C#N)c2nc(-c3cccc(Br)c3)cs2)c1	POLB inh 35µM, Pol iota inh inconclusive, FEN1 inhibitor inconclusive (no result: PI5P4K alpha inh)
O=C(NN=C1c2ccccc2-c2ccccc21)c1ccccc1Br	POLB inh 0.282µM, Pol iota inh inconclusive (no result: PI5P4K alpha inh)
COc1ccc(CNC(=O)C2CCN(S(=O)(=O)Cc3ccccc3)CC2)cc1	POLB inh 14.1µM (no result: PI5P4K alpha inh)
CCn1c(SCC(=O)N/N=C/C=C/c2ccco2)nnc1-c1ccc(OC)cc1	POLB inh 25µM
O=C(CCC1CCCNC1)c1ccccc1 (centres undefined)	none (no result: PI5P4K alpha inh, Pol iota inh, FEN1 inhibitor, POLH inh, POLK inh)
CCN(CC)C(=O)[C@H]1CC(CC(=O)NCCCOC)C(=O)N2CCc3c([nH]c4ccccc34)[C@]12C (some centres undefined)	none (no result: POLB inh)
Cc1nc2nc(C)n(-c3ccccc3)c2s1	PI5P4K alpha inh inconclusive, Pol iota inh inconclusive, POLH inh 14µM
Cc1cccnc1NC(=O)CCc1nnc2ccc(NCc3ccco3)nn12	POLB inh inconclusive, Pol iota inh inconclusive, POLH inh 45µM
O=C(CCn1c(=O)c2cccn2c2ccc(F)cc21)NCCc1ccccc1	none
CCOC(=O)CSc1nc2c(sc(=S)n2-c2ccccc2OC)c(=O)n1-c1ccccc1OC	none
